The record followed here is PubChem BioAssay (NCATS).

Test [1] can be described thus: qHTS to identify inhibitors of the type 1 interferon - major histocompatibility complex class I in skeletal muscle: primary screen against the NCATS Mechanism Interrogation Plate v5.0 (MIPE) Libary (AID 1347411). Also: nearly all actives have a fitted effect of over 65% in size. Also: potency is read from the fitted curve at half-maximal effect.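 As to activity change, negative = inhibition: plate controls were vehicle for no effect and reference inhibitor for full effect.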 Summed up:
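IFN-beta-driven (4 ng/ml) HLA-B-HiBit expression in CRISPR-tagged C25cl48 myoblasts; compounds 11-pt, 1:3, max 46 uM, 24 hr exposure; lytic NanoLuc complementation luminescence.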
For orientation: Quantitative high-throughput screening tests each substance at several concentrations.

A short description of test [2]: Primary qHTS for inhibitors of nuclear receptor binding SET domain protein 2 (NSD2) in an isogenic RCH-ACV NSD2 p.E1099K mutant (9B) (AID 1645876). Also: nearly all actives have a fitted effect of over 70% in size. Also: potency is read from the fitted curve at half-maximal effect.
Test [3] can be described thus: Primary qHTS for inhibitors of nuclear receptor binding SET domain protein 2 (NSD2) in an RCH-ACV wild type WT cells (2C) (AID 1645877). Also: nearly all actives have a fitted effect of over 70% in size. Also: potency is read from the fitted curve at half-maximal effect.
Test [4] deals with Glutathione peroxidase 1 (Homo sapiens) (UniProt P07203). As to the kind of experiment: Primary qHTS Assay for Inhibitors of Recombinant Selenoprotein Glutathione Peroxidase 1 (GPX1) (AID 1845191). Also: nearly all actives have a fitted effect of over 65% in size. Summed up:
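GR-coupled readout: NADPH consumption tracked by fluorescence, ex 340/em 450 nm, at t=0 and after 15 min at RT. Final mix 10 nM GPX1, 1 mM GSH, 0.5 mM CHP, 0.5 mM NADPH, 100 nM GR, 0.01% BSA, following 30 min enzyme–compound preincubation.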

For test [5], the target named is Phospholipid hydroperoxide glutathione peroxidase GPX4 (Homo sapiens) (UniProt P36969). As to the kind of experiment: Primary qHTS Assay for Inhibitors of Recombinant Selenoprotein Glutathione Peroxidase 4 (GPX4) (AID 1845192). Also: nearly all actives have a fitted effect of over 65% in size. As to activity change, negative = inhibition: % is scaled to controls: 0 for no effect and ±100 for the full control effect. Particulars: outcome: dose series up to 50 µM unless noted. Summed up: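 Steps: GPX4 plus compound, 30 min RT; add GR/GSH/NADPH master mix; start with cumene hydroperoxide; read 340/450 nm fluorescence at 0 and 15 min. Finals were 200 nM GPX4, 1 mM GSH, 0.5 mM CHP, 0.5 mM NADPH, 100 nM GR.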

Test [6] is described as follows: qHTS drug screen for cell cycle checkpoint inhibitors in PARPi-resistant BRCA-mutant ovarian cancer cell lines. (AID 1963452; calls by dose curve). Particulars: PEO1/OlaR viability, CellTiter-Glo luminescence, 96 h, stronger effect = lower value. Summed up:
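PEO1, PEO4 and PEO1/OlaR ovarian cancer cells, 600 per well, exposed 96 h at 37C to a dilution series. Viability read by CellTiter-Glo luminescence, normalized to DMSO and empty wells; activity summarized as Z-AUC.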

A short description of test [7]: NCATS anti-infectives library activity on HEK293 viability as a counter-qHTS vs the C. elegans viability qHTS (AID 1745854).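 Also: HEK293 cells exposed to compounds for 24 hr before the viability read; % is scaled to controls: 0 for no effect and ±100 for the full control effect.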 Summed up:
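Compound titrations (final up to 41.7 uM) were incubated with HEK293 cells for 24 hr at 37C under 5% CO2. Viable cells were quantified with CellTiter-Glo after 10 min at ambient temperature.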

Test [8] is described as follows: NCATS anti-infectives library activity on the primary C. elegans qHTS viability assay (AID 1745855; calls by dose curve; also: potency is read from the fitted curve at half-maximal effect). Summed up:
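Titration-based screen in worms: eggs hatched overnight in M9, L1 larvae fed TOP10 capsules in S medium with compound, incubated 21 °C for 7 days; fluorescent objects gated by size and intensity at days 0, 3 and 7.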

The target of test [9] is Catechol O-methyltransferase (Homo sapiens) (UniProt P21964). As to the kind of experiment: Confirmatory Screen for Target Class Profiling of Small Molecule Inhibitors of Methyltransferases (AID 1745852; calls by dose curve; as to activity change, negative = inhibition: % is scaled to controls: 0 for no effect and ±100 for the full control effect). The conditions noted are these: MTase-Glo luminescence, SAH detection, recombinant enzyme; measured here: COMT max response; stronger effect = lower value.
Test [10] addresses Guanidinoacetate N-methyltransferase (Homo sapiens) (UniProt Q14353). The test is described as above. The conditions noted are these: MTase-Glo luminescence, SAH detection, recombinant enzyme; activity change, negative = inhibition: at 57.3 µM (top of the series).
Test [11] addresses Nicotinamide N-methyltransferase (Homo sapiens) (UniProt P40261). The description is as above. The conditions noted are these: MTase-Glo luminescence, SAH detection, recombinant enzyme; measured here: NNMT max response; stronger effect = lower value.
Test [12] addresses Phenylethanolamine N-methyltransferase (Homo sapiens) (UniProt P11086). Described as above. Particulars: MTase-Glo luminescence, SAH detection, recombinant enzyme; measured here: PNMT max response; stronger effect = lower value.
[13] abbreviates: measured here: PEO1 parental Z-AUC.

The structures appear in SMILES notation. Inconclusive results are not listed. Calls of active or inactive are those of the source. Unless noted, calls follow the shape of the dose curve; as a rule, active = well fitted curve in the direction sought with a large enough effect; inconclusive = small, poorly fitted or top-dose-only effect, or another doubt; inactive = no such curve, though single readings can be large; an effect the other way counts as inactive or inconclusive. Where a SMILES comes first, the peptide text is derived from it. [ ]: non-standard residue; d: D form. The star is where a group is joined. Benzoyl(4-tBu) = CC(C)(C)c1ccc(C(=O)*)cc1; Lys(Et2) = CCN(CC)CCCC[C@H](N)C(=O)O

Sequence of Glutathione peroxidase 1 (Homo sapiens) (P07203 whole entry, looked up): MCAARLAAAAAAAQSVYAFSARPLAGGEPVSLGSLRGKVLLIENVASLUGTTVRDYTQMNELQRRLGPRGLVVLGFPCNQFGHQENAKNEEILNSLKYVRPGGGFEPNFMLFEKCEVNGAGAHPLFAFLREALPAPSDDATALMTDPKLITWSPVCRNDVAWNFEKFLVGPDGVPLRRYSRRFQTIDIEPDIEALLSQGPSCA
Sequence of Phospholipid hydroperoxide glutathione peroxidase GPX4 (Homo sapiens) (P36969 whole entry, looked up): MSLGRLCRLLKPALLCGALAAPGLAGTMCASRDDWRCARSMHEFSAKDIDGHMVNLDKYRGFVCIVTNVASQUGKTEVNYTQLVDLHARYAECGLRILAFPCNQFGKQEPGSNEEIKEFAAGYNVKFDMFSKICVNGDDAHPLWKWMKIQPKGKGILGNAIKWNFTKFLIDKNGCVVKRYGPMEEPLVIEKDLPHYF
Sequence of Catechol O-methyltransferase (Homo sapiens) (P21964 whole entry, looked up): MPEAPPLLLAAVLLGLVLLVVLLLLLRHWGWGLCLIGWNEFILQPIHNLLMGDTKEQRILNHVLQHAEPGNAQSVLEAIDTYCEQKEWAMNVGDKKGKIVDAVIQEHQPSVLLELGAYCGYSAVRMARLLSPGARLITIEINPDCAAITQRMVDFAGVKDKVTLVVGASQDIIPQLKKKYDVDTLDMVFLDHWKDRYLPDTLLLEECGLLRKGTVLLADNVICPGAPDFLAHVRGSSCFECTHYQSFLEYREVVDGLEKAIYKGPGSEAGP
Sequence of Phenylethanolamine N-methyltransferase (Homo sapiens) (P11086 whole entry, looked up): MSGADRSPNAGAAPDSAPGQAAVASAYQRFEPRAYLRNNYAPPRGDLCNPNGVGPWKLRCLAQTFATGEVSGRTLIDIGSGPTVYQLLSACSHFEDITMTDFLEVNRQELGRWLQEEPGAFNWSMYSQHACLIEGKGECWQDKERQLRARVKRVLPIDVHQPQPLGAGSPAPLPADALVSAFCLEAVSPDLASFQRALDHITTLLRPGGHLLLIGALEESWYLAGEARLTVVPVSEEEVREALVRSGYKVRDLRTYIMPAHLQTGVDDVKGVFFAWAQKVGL
Sequence of Nicotinamide N-methyltransferase (Homo sapiens) (P40261 whole entry, looked up): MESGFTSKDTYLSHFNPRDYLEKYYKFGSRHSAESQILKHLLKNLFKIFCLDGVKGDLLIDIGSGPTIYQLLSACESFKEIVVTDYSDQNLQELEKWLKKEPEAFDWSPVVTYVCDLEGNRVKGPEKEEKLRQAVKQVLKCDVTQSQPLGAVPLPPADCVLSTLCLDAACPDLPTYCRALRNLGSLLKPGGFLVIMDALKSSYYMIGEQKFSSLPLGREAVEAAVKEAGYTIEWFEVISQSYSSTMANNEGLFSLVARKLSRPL

As for `C[C@@]1(c2ncncc2F)NC(=O)c2cc(-c3cn[nH]c3)ccc21`, the Potency is 20.8 µM (active) in [1], 14.8 µM (active) in [2] and 14.8 µM (active) in test [3]. Also, the Potency entry in test [4] and in [5] was “inactive” each time. The results for the Z-AUC in test [6], in [6] (setting [13]) and in test [6] (measured here: PEO4 Z-AUC) were -0.499 (inactive), -0.528 and -0.372, respectively.
For the molecule `Nc1nccc(-c2c(-c3ccc(F)cc3)ncn2C2CCN(Cc3ccon3)CC2)n1`, the Potency entry in test [1], in test [4] and in test [5] was “inactive” in each case. Besides, the Potency in test [2] and in test [3] was 7.42 µM (active) throughout. Moreover, the values for the Z-AUC in [6], in [6] (setting [13]) and in test [6] (measured here: PEO4 Z-AUC) were 0.042 (inactive), 0.6 and 0.374, respectively.
Regarding `Nc1nc(-c2nn(Cc3ccccc3F)c3ncccc23)ncc1C1CC1`, the Potency result in test [1], in [4] and in test [5] was “inactive” in each case. In addition, the Potency in test [2] and in test [3] was 1.18 µM (active) throughout. Also, the figures for the Z-AUC in [6], in [6] (setting [13]) and in test [6] (measured here: PEO4 Z-AUC) were 1.67 (inactive), 0.865 and 1.09, respectively.
On to `CCc1cc2c(c(OCC(F)(F)F)c(C(=O)NC3CCN(C(=O)CO)CC3)n2C)c(=O)n1CC(=O)c1ccccc1`, for which the Potency entry in test [1], in test [2], in test [3], in test [4] and in test [5] was “inactive” each time. The figures for the Z-AUC in test [6], in test [6] (setting [13]) and in test [6] (measured here: PEO4 Z-AUC) were -1.12 (inactive), -0.345 and 0.581, respectively.
`Cc1c(NC(=O)c2cc(C(N)=O)nc3cc(F)ccc23)c(C(F)(F)F)nn1Cc1ccc(C(C)(C)C)cc1`: the Potency result in test [1], in test [2], in test [3], in test [4] and in [5] was “inactive” each time.
On to `O=C(NCc1ccccc1)[C@H](Cc1ccccc1)NC(=O)[C@H]1O[C@@H]1C(=O)NCCc1ccc(O)cc1`, for which the Potency entry in test [1], in test [4] and in [5] was “inactive” throughout. Besides, the Potency in [2] is 23.5 µM (active); in test [3] it was 18.6 µM (active).
Turning to `CC#Cc1cncc(-c2ccc3c(c2)[C@@]2(N=C(C)C(N)=N2)C2(CCC(OC)CC2)C3)c1` (some centres not stated), the Potency entry in test [1], in [2], in test [3], in [7], in [4] and in test [5] was “inactive” each time. Moreover, the Z-AUC was 1.27 (inactive) in test [6], 0.521 in test [6] (setting [13]) and 0.345 in test [6] (measured here: PEO4 Z-AUC).
Regarding `C=CC(=O)Nc1cccc(Oc2nc(Nc3ccc(N4CCN(C)CC4)c(F)c3)nc3[nH]ccc23)c1`, the Potency in test [1] is 20.8 µM (active); in test [2], 1.48 µM (active); in test [3], 1.32 µM (active). Further, the Potency result in test [4] and in test [5] was “inactive” throughout.
Regarding `CC(=O)O/N=C1\C(=O)N(Cc2cc(Cl)ccc2Cl)c2ccc(Cl)cc21`, the Potency is 14.7 µM (active) in test [1], 5.9 µM (active) in [2] and 4.17 µM (active) in test [3]. The Potency entry in [7] and in [4] was “inactive” in each case. Also, the Z-AUC in test [6] is 1.65 (inactive); in test [6] (setting [13]), 1.54; in test [6] (measured here: PEO4 Z-AUC), 1.73.
For `CC(=O)N1c2ccc(-c3ccc(C(=O)O)cc3)cc2[C@H](Nc2ccc(Cl)cc2)C[C@@H]1C`, the Potency result in test [1], in test [7] and in [4] was “inactive” throughout. For the same molecule, the Potency was 0.0934 µM (active) in test [2], 0.0934 µM (active) in [3] and 23 µM (active) in test [8]. In addition, the Z-AUC in test [6] was -0.689 (inactive); in test [6] (setting [13]) it was -0.385; in test [6] (measured here: PEO4 Z-AUC) it was -0.741.
With `CC(C)[C@H]1C(=O)N[C@@H](CCCN=C(N)N)C(=O)NCC(=O)N[C@@H](CC(=O)O)C(=O)N[C@H](Cc2ccccc2)C(=O)N1C`, the Potency entry in [1], in test [2], in test [3], in test [4] and in [5] was “inactive” in each case. In addition, the results for the Z-AUC in [6], in [6] (setting [13]) and in test [6] (measured here: PEO4 Z-AUC) were -1.37 (inactive), -1.22 and -0.795, respectively.
In the case of `CN(C)C/C=C/C(=O)Nc1cc2c(Nc3ccc(F)c(Cl)c3)ncnc2cc1O[C@H]1CCOC1`, the Potency was 16.5 µM (active) in [1], 2.35 µM (active) in test [2] and 1.86 µM (active) in test [3]. The Potency entry in test [4] and in [5] was “inactive” each time. Besides, the Z-AUC in test [6] was -1.12 (inactive); in [6] (setting [13]), -0.735; in test [6] (measured here: PEO4 Z-AUC) it was -1.62.
For the molecule `C[C@]12CCC3[C@@H](CC[C@H]4NC(=O)C=C[C@]34C)[C@@H]1CC[C@@H]2C(=O)Nc1cc(C(F)(F)F)ccc1C(F)(F)F` (some centres not stated), the Potency result in test [1], in [2], in test [3], in [7], in [4] and in test [5] was “inactive” throughout. In addition, the Z-AUC in [6] is -1.09 (inactive); in test [6] (setting [13]), -1.05; in test [6] (measured here: PEO4 Z-AUC), -1.07.
As for `CCN(CC)CCCC[C@H](NC(=O)[C@H](CC(C)C)NC(=O)[C@H](C)NC(=O)[C@H](Cc1ccccc1)NC(=O)c1ccc(C(C)(C)C)cc1)C(=O)N[C@@H](CO)C(=O)OC` ({Benzoyl(4-tBu)}-FAL[Lys(Et2)]S-OMe), the Potency result in test [1], in [2], in [3], in test [4] and in [5] was “inactive” in each case.
With `COc1ccnc2[nH]cc(C(=O)C(=O)N3CCN(C(=O)c4ccccc4)C[C@H]3C)c12`, the Potency entry in test [1], in test [2], in test [3], in [7], in test [8] and in test [5] was “inactive” in each case. In addition, the Z-AUC in test [6] is 1.3 (inactive); in test [6] (setting [13]), 1.05; in test [6] (measured here: PEO4 Z-AUC), 1.31.
With `O=C(/C=C/C#Cc1cccc(NS(=O)(=O)c2ccccc2)c1)NO`, the Potency in test [1] was 2.55 µM (active); in test [2], 0.456 µM (active); in [3], 0.574 µM (active). The figures for the activity in test [9], in test [11] and in test [12] were 41.7%, -13.8% and 1.13%, respectively. Moreover, in test [10], the activity change, negative = inhibition was -11.3%. Besides, the Potency entry in test [5] is “inactive”. Also, the Z-AUC was -0.732 (inactive) in [6], -0.336 in test [6] (setting [13]) and -0.647 in [6] (measured here: PEO4 Z-AUC).
With `O=S(=O)(Nc1ccc(-c2cccnc2)c2cccnc12)c1cccc(C(F)(F)F)c1`, the Potency in test [1] is 8.29 µM (active); in test [2], 7.42 µM (active); in test [3], 7.42 µM (active). For the same molecule, the Potency result in test [4] and in test [5] was “inactive” in each case. For the same molecule, the figures for the Z-AUC in [6], in test [6] (setting [13]) and in test [6] (measured here: PEO4 Z-AUC) were 0.456 (inactive), 0.0874 and 0.396, respectively.
Consider `COc1nc(N)nc2c1ncn2C1OC(CO)C(O)C1O` (configuration not stated), for which the Potency result in test [1], in [4] and in [5] was “inactive” each time. Moreover, the Potency in [2] is 5.25 µM (active); in [3], 4.68 µM (active). For the same molecule, the Z-AUC in test [6] is -0.613 (inactive); in [6] (setting [13]) it was -0.445; in [6] (measured here: PEO4 Z-AUC) it was -0.286.
As for `CCCNC(=O)c1cn2ncnc(Nc3cc(C(=O)NC4CC4)ccc3C)c2c1C`, the Potency result in test [1], in test [2], in [3], in test [4] and in [5] was “inactive” throughout. Also, the Z-AUC in [6] is -0.306 (inactive); in [6] (setting [13]), 0.435; in [6] (measured here: PEO4 Z-AUC), 0.239.
